The source of these data is PubChem BioAssay (NCATS).

Results filed as inconclusive are left out. The source made the active and inactive calls. Unless noted, the call rests on the fitted dose curve; in most records, active means well fitted curve in the direction sought with a large enough effect; inconclusive means small, poorly fitted or top-dose-only effect, or another doubt; inactive means no such curve, though single readings can be large; an effect the other way counts as inactive or inconclusive.

For test [1], the target named is Estrogen receptor (Homo sapiens) (UniProt P03372). Nature of the test: qHTS assay for small molecule antagonists of estrogen receptor alpha signaling (AID 588513; active means well fitted curve in the direction sought with a large enough effect in the signal ratio, with a control signal flat, not every such curve was filed as active; the % refers to the signal ratio; further: on the % scale 0 is the no-effect control and ±100 the full control effect). To be noted: ER-alpha-UAS-bla HEK293, beta-lactamase ratio, antagonist mode; series mostly up to 76.9 µM. The method, boiled down: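 Beta-lactamase reporter, antagonist mode, HEK 293 GripTite cells; 0.5nM E2 stimulus, 18 h, 37 C; CCF4 dye 2 h RT; fluorescence. IC50 and efficacy from Hill fits, normalized to E2 and DMSO.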
Estrogen receptor (Homo sapiens), sequence (P03372 whole entry, looked up): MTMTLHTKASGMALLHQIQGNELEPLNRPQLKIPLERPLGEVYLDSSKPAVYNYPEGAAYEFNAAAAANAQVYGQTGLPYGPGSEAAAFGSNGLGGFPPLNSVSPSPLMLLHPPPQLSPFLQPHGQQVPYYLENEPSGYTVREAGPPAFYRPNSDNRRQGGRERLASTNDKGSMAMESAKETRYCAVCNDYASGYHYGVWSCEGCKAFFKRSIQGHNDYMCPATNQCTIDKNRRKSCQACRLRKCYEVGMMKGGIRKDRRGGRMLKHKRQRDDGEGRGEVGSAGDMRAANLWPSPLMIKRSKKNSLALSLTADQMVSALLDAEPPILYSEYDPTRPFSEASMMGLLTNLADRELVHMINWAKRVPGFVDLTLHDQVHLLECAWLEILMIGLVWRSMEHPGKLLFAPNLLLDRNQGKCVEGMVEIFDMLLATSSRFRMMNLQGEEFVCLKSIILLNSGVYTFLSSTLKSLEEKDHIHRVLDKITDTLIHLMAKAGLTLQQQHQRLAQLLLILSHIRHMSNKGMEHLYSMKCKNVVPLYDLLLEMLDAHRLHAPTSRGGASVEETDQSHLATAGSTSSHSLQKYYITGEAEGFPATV
On the technique in general: In qHTS, concentration-response curves come from the screen itself.

Test [2] has the same target. Nature of the test: qHTS assay for small molecule agonists of estrogen receptor alpha signaling (AID 588514; calls by dose curve;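 further: 0% = vehicle only and 100% = reference agonist; nearly all actives have a fitted effect of over 70% in size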). To be noted: ER-alpha-UAS-bla HEK293, beta-lactamase ratio, 18 h; series mostly up to 76.8 µM. Summed up: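 EC50 and efficacy came from Hill fits of beta-lactamase reporter signal (CCF4 dye, 2 h at room temperature) scaled between DMSO and 20 nM 17-beta-estradiol. Agonist mode: HEK293 ER-alpha-UAS-bla cells in charcoal/dextran-stripped serum medium, 18 h compound exposure at 37 C.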

Test [3] can be described thus: qHTS assay for small molecule antagonists of peroxisome proliferator-activated receptor delta signaling (AID 588535; active means well fitted inhibition curve with a large enough effect in the signal ratio, with a control signal flat, not every such curve was filed as active; the % refers to the signal ratio;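 on max response: cells co-treated with a PPAR-delta agonist as stimulator during compound exposure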). To be noted: HEK293T PPARd-UAS-bla, beta-lactamase FRET ratio, 18 h; 460 nm channel. Summed up:
(§1)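 Titrations were run on PPAR-delta-UAS-bla HEK293T cells in charcoal/dextran-stripped serum, incubated 18 h at 37 C. CCF4 fluorescence (460/530 nm) after 2 h RT; Hill equation yields IC50 and maximal response.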

Test [4] addresses Peroxisome proliferator-activated receptor delta (Homo sapiens) (UniProt Q03181). The description is as above. As to conditions: HEK293T PPARd-UAS-bla, beta-lactamase FRET ratio, 18 h; series mostly up to 76.7 µM. Summed up:
as §1

Test [5] is described as follows: qHTS assay for small molecule agonists of retinoid X receptor alpha signaling (AID 588544; calls by dose curve;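 on activation: 0% = DMSO basal wells and 100% = reference agonist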). To be noted: HEK293T RXRa-UAS-bla, beta-lactamase reporter, 18 h; 530 nm emission.
Test [6] deals with Retinoic acid receptor RXR-alpha (Homo sapiens) (UniProt P19793). Described as above. As to conditions: HEK293T RXRa-UAS-bla, beta-lactamase reporter, 18 h; series mostly up to 76.7 µM.
Retinoic acid receptor RXR-alpha (Homo sapiens), sequence (P19793 whole entry, looked up): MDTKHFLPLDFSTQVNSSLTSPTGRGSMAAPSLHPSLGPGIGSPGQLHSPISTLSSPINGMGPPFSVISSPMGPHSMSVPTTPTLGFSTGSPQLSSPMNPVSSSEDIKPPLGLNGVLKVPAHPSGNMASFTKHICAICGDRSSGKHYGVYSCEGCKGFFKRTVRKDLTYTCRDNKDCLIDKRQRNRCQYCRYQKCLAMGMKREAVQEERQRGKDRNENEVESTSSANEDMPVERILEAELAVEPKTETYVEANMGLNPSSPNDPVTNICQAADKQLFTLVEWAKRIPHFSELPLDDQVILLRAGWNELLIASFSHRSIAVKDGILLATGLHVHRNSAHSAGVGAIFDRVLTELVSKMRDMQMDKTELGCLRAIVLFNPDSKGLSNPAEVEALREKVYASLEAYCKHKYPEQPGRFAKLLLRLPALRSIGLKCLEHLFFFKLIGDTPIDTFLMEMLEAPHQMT
For test [7], the target named is Thyroid hormone receptor beta (Homo sapiens) (UniProt P10828). Put plainly: qHTS assay for small molecule agonists of thyroid hormone receptor beta signaling (AID 588545; calls by dose curve). As to conditions: TR-UAS-bla GripTite HEK 293, beta-lactamase ratio, agonist mode, 18 h; series mostly up to 76.7 µM. Summed up:
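In this cell-based screen, titrated compounds act on HEK 293 cells held in medium with 2% charcoal/dextran FBS, NEAA and pyruvate for 18 hrs at 37 C. Responses are expressed relative to T3 (10 nM) as 100% and basal DMSO as 0%.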

Test [8] is described as follows: qHTS assay for small molecule antagonists of retinoid X receptor alpha signaling (AID 588546; active means well fitted inhibition curve with a large enough effect in the signal ratio, with a control signal flat, not every such curve was filed as active; the % refers to the signal ratio;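 further: cells stimulated with 9-cis-retinoic acid as agonist; on the % scale 0 is the no-effect control and ±100 the full control effect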). To be noted: HEK293T RXRa-UAS-bla, beta-lactamase ratio, antagonist mode; measured here: W530 green channel, cytotoxicity proxy. The method, boiled down: (§2)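 Beta-lactamase reporter inhibition, read as CCF4 fluorescence ratio (ex 405, em 460/530 nm) after 2 h at RT. HEK293T UAS-bla cells, 2500/well, were stimulated with 9-cis-RA at 500 or 100 nM final alongside test compound for 18 h at 37 C.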

The target in test [9] is Retinoic acid receptor RXR-alpha (Homo sapiens) (UniProt P19793). The description is as above. To be noted: HEK293T RXRa-UAS-bla, beta-lactamase ratio, antagonist mode. Summed up:
as §2

Test [10] in a line: qHTS assay for small molecule activators of the nuclear factor-kappa B (NF-kB) signaling pathway (AID 651749; active means well fitted activation curve with a large enough effect in the signal ratio; the % refers to the signal ratio; further: % of control where 0% means no effect). As to conditions: NF-kB-bla ME-180 cells, beta-lactamase FRET ratio, 16 h; activation: stronger effect = higher value. Summed up: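 Activation measured after 16 hr compound treatment at 37C, 5% CO2, of 2,000 ME-180 cells/well stably expressing an NF-kB response element–driven beta-lactamase reporter, via FRET-disruption fluorescence.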

Test [11] is described as follows: qHTS assay for environmental chemicals that activate the Aryl hydrocarbon Receptor (AhR) signaling pathway (AID 651777). Further: % of control where 0% means no effect; nearly all actives have a fitted effect of over 15% in size. To be noted: 1A2-DRE human hepatoma cells, luciferase, 24 h; activation: stronger effect = higher value. The method, boiled down:
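AhR activation is scored as a rise in luciferase from a stable DRE–CYP1A2 promoter construct in human hepatoma cells. Treatment lasts 24 hr at 37 C; detection uses One-Glo after 30 min at room temperature.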

The target of test [12] is Peroxisome proliferator-activated receptor alpha (Homo sapiens) (UniProt Q07869). Nature of the test: qHTS assay for small molecule agonists of the peroxisome proliferator-activated receptor alpha (PPARalpha) signaling pathway (AID 651778). Further: % of control where 0% means no effect. As to conditions: PathHunter PPARalpha complementation, chemiluminescence, 6 h; max response: stronger effect = higher value. Summed up:
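Chemiluminescence from complemented enzyme reported PPARalpha activation in cells after 6 hr of compound treatment at 37 C. The detection reagent was incubated for 60 min at room temperature, and compounds were scored as agonists.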

A short description of test [13]: qHTS assay for small molecule agonists of the antioxidant response element (ARE) signaling pathway measured by Nrf2-dependant transcriptional activity (AID 720636; active means well fitted curve in the direction sought with a large enough effect in the repeat runs; an effect the other way counts as inactive or inconclusive; further: % of control where 0% means no effect). As to conditions: ARE-luc HepG2, Nrf2 luciferase reporter, 16 h; series mostly up to 92.4 µM. Summed up: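 First, ARE-luc HepG2 cells attached for 6 hr at 37 C in 1% dialyzed FBS medium. Next, compound or DMSO was added and incubated 16 hr. Finally, ONE-Glo reagent was added and luminescence measured after 30 min.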

The nature of test [14]: qHTS assay for small molecule agonists of the antioxidant response element (ARE) signaling pathway measured by Nrf2-dependant transcriptional activity - cell viability counter screen (AID 720653; active means well fitted curve in the direction sought with a large enough effect in the repeat runs; an effect the other way counts as inactive or inconclusive; further: on the % scale 0 is the no-effect control and ±100 the full control effect). To be noted: ARE-bla HepG2 viability, CellTiter-Glo ATP luminescence, 16 h; max response: stronger effect = lower value. The method, boiled down: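 Cytotoxicity counter screen: intracellular ATP quantified by CellTiter-Glo luminescence in the same ARE-bla HepG2 plates, after 16 h compound exposure and a 2 h beta-lactamase substrate step.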

The nature of test [15]: qHTS assay for cell viability of HEK293 cells (AID 743288). Further: on the % scale 0 is the no-effect control and ±100 the full control effect; nearly all actives have a fitted effect of over 50% in size. To be noted: ATP luminescence (CellTiter-Glo), 18 h; max response: stronger effect = lower value. Summed up: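 ATP luminescence (CellTiter-Glo) reports metabolically competent cell number after parental HEK293 cells, 2,000/well, were treated with DMSO-dissolved compounds for 18 h at 37 C; reagent incubation 30 min, room temperature.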

Test [16] in a line: qHTS assay for cell viability of the p53RE-bla HCT-116 cell line (AID 743292). Further: on the % scale 0 is the no-effect control and ±100 the full control effect; nearly all actives have a fitted effect of over 55% in size. As to conditions: p53RE-bla HCT-116 viability, ATP luminescence, 16 h; series mostly up to 95 µM. The method, boiled down: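 Quantitative high-throughput format: compounds in DMSO were pinned onto p53RE-bla HCT-116 cells (4,000/well) and incubated 16 h at 37 C. Total intracellular ATP, read by CellTiter-Glo luminescence, reflects viable cell number.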

Test [17] deals with Nuclear receptor subfamily 1 group I member 2 (Rattus norvegicus) (UniProt Q9R1A7). Put plainly: qHTS assay for small molecule activators of the rat pregnane X receptor (rPXR) signaling pathway (AID 651751; call rule not given here; further: 0% is about no effect). As to conditions: rPXR reporter cells, luciferase (One-Glo), 24 h.
Nuclear receptor subfamily 1 group I member 2 (Rattus norvegicus), sequence (Q9R1A7 whole entry, looked up): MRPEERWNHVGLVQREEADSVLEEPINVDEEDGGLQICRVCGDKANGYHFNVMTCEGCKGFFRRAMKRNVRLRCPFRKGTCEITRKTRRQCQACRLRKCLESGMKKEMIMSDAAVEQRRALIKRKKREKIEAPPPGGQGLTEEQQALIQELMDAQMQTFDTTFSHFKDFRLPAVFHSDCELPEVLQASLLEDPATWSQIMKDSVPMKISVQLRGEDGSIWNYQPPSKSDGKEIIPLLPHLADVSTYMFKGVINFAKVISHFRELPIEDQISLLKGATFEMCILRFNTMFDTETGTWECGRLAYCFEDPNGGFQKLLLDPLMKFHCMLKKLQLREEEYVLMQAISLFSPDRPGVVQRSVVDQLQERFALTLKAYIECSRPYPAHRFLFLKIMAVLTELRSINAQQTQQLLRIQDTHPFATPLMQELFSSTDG
The nature of test [18]: qHTS assay for small molecule activators of the human pregnane X receptor (PXR) signaling pathway (AID 720659; call rule not given here; further: 0% is about no effect). As to conditions: DPX-2 HepG2 CYP3A4-luciferase, 24 h; series mostly up to 92.3 µM.
Test [19] deals with Glucocorticoid receptor (Homo sapiens) (UniProt P04150). Nature of the test: qHTS assay for small molecule agonists of glucocorticoid receptor signaling (AID 588532; active means well fitted curve in the direction sought with a large enough effect in the signal ratio, with a control signal flat; the % refers to the signal ratio;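 further: 100% = dexamethasone at 0.1 µM and 0% = DMSO only wells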). To be noted: HeLa MMTV-bla, beta-lactamase ratio, agonist, 18 h; stronger effect = higher value; percent of dexamethasone control, DMSO zero. The method, boiled down: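 Quantitative HTS using CellSensor MMTV-bla HeLa cells in charcoal/dextran-treated serum; compounds tested up to 92 uM. After 18 h at 37 C, CCF4 dye reported reporter induction.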
Glucocorticoid receptor (Homo sapiens), sequence (P04150 whole entry, looked up): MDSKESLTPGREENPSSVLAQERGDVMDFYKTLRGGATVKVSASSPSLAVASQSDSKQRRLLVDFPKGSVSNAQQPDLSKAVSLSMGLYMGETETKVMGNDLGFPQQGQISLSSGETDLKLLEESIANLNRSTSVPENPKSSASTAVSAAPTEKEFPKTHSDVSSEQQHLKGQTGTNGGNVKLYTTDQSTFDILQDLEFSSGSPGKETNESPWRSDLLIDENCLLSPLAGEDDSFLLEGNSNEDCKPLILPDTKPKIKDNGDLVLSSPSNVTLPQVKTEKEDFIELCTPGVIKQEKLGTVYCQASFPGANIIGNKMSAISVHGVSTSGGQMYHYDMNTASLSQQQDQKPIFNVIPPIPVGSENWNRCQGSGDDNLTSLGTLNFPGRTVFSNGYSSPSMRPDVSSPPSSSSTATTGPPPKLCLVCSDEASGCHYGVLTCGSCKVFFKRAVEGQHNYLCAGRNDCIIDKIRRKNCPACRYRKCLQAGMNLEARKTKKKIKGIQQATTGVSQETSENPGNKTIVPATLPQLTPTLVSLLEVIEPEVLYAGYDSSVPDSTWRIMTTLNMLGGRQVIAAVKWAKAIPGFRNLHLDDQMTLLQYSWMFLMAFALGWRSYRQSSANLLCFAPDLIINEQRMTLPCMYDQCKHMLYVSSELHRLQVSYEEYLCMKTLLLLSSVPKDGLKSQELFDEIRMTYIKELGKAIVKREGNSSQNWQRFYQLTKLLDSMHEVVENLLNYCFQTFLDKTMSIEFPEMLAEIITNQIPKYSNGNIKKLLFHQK

Peroxisome proliferator-activated receptor alpha (Homo sapiens), sequence (Q07869 whole entry, looked up): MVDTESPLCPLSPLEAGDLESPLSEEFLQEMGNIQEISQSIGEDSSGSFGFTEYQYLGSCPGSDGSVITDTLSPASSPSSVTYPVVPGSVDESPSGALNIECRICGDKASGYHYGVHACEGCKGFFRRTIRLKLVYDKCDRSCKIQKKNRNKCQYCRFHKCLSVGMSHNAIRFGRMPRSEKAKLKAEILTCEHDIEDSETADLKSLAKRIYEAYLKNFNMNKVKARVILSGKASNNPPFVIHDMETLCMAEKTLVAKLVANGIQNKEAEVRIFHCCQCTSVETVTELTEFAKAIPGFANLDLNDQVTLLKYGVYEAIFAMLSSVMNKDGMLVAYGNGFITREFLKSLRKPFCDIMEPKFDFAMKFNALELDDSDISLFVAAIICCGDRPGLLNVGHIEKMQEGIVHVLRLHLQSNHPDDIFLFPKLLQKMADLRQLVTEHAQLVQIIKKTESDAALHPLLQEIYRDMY
Thyroid hormone receptor beta (Homo sapiens), sequence (P10828 whole entry, looked up): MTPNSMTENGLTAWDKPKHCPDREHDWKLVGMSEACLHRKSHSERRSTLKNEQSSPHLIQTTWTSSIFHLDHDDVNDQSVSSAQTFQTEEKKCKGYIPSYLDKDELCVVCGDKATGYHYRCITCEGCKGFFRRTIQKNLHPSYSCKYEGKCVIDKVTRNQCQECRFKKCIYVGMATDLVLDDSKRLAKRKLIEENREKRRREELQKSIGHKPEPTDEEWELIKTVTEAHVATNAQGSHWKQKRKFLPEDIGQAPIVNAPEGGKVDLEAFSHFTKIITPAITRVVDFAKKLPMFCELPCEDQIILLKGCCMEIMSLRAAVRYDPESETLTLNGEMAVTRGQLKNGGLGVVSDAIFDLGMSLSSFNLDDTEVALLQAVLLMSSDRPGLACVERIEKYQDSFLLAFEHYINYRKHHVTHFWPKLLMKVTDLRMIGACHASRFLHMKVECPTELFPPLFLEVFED
Peroxisome proliferator-activated receptor delta (Homo sapiens), sequence (Q03181 whole entry, looked up): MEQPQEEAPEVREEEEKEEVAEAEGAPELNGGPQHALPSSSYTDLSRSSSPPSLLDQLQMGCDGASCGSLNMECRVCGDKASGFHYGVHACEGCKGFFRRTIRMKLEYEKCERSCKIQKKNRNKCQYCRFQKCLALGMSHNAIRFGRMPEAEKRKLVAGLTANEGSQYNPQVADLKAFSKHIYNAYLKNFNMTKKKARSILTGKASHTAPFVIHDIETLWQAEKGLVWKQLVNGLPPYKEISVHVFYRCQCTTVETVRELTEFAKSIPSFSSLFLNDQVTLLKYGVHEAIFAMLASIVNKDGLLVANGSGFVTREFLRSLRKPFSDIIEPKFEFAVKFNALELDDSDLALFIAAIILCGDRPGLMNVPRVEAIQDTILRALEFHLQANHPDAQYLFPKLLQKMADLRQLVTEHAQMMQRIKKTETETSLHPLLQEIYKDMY

For `CCC(C)(C)C1CCC(O)CC1` (centres undefined), the Potency entry in [1], in test [2], in [4], in test [6], in test [7] and in [13] was “inactive” in each case. For the same compound, the Potency entry in [16] is “inactive”. Also, the max response was -12.1% in [3]; -12.5% in [5]; 9.01% in [8]; -29.4% (inactive) in [9]; -0.406% (inactive) in test [12]; -8.65% (inactive) in test [14]. For the same compound, the max response is -3.71% (inactive) in test [15] and -1.01% (inactive) in test [17]. The activation was -0.533% (inactive) in test [10] and -0.126% (inactive) in [11]. In test [18], the compound was classed as inactive.
In the case of `CCC(=O)C1C(=O)CC(C(=O)O)CC1=O` (centres undefined), the Potency result in test [1], in test [6], in test [7] and in test [13] was “inactive” in each case. In addition, the activation is 6.99% (inactive) in test [19], 0.776% (inactive) in test [10] and -0.512% (inactive) in test [11]. Besides, the max response in test [5] was -10.4%; in test [12] it was 1.2% (inactive); in test [14], 14.2% (inactive); in test [17], -8.49% (inactive). In addition, the call in test [18] was inactive.
For `Brc1ccc(Br)c(Br)c1`, the Potency result in [1], in [2], in test [6], in [7] and in test [16] was “inactive” each time. Also, the max response in test [5] was 0.274%; in test [8] it was -16.3%; in test [12] it was -4.16% (inactive); in [14] it was -18% (inactive); in test [15] it was -15.6% (inactive); in test [17], -1.74% (inactive). For the same compound, the results for the activation in [10] and in test [11] were -0.374% (inactive) and 2.73% (inactive), respectively. For the same compound, the result in test [18] was inactive.
